# Screens: PubChem BioAssay, National Center for Advancing Translational Sciences (NCATS)
# HT1080NT lethal: kills 2HG-producing HT-1080-NT fibrosarcoma cells; HT-1080-NT fibrosarcoma viability, CellTiter-Glo ATP luminescence, 48 h; Potency, µM (titrated, usually from 46.1 µM), hits mostly cytotoxic; 360,000 tested, 1.6% active;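 further: NT is the 2HG producing partner of a matched IDH1 knockdown line; nearly all actives have a fitted effect of over 55% in size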
#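 Read-out is CellTiter-Glo luminescence after 10 minutes at room temperature, following 48 hours' compound treatment of HT-1080-NT cells (750 cells/well, RPMI, 5% FBS, 37 degrees C).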
# DT40 TDP1 CPT: DT40-hTDP1 cell growth loss with CPT; chicken DT40 Tdp1-/-;hTDP1 cells + 20 nM CPT, ATP luminescence, 48 h; Potency, µM (highest dose often 46.2 µM), most hits filed as inhibitors; 420,000 tested, 12% active; further: nearly all actives have a fitted effect of over 55% in size
#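 Chicken DT40 Tdp1-/- cells stably complemented with human TDP1 were seeded at 400 cells/well in medium containing 20 nM camptothecin, exposed to pin-transferred compounds, and grown at 37 °C for at least 48 hr. Viability was read as ATP luminescence.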
# HT1080 IDH1KD tx: HT-1080 IDH1 knockdown cell toxicity (counter line); Potency, µM (highest dose often 46.1 µM), actives largely listed as cytotoxic; AID 686971; HT-1080 IDH1 knockdown viability, ATP luminescence, 48 h; 360,000 tested, 2% active
#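 Assay cells: HT-1080 with IDH1 knockdown, 750 per well, RPMI/5% FBS. Exposure: 48 h at 37 °C following 2 h pre-incubation. Read: CellTiter-Glo luminescence; fitted concentration-response, curve class assigned.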
# IL-1B inflam inh: inhibitors of inflammasome signaling (IL-1 beta secretion); THP-1 LPS/ATP IL-1B secretion, AlphaLISA, 16 h; hits give low values; 360,000 tested, 4.7% active; activity change, % at 57.5 µM; AID 743279; in the data active means activity change below about -50%; inconclusive means mostly about -30% to -49%
#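 THP-1 cells pretreated 1 hr with compounds (up to 57.5 uM final), then stimulated with LPS (250 ng/mL final) plus ATP (1.25 mM final); secreted IL-1B measured by AlphaLISA after 16 hr, decreased signal indicating inhibition.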
# DT40 TDP1 no CPT: qHTS for Inhibitors of human tyrosyl-DNA phosphodiesterase 1 (TDP1): qHTS in cells in absence of CPT | 420,000 tested, 15% active | DT40 Tdp1-/- hTDP1 cells, no CPT, ATP luminescence, 48 h | Potency, µM (doses to about 46.2 µM), most hits filed as inhibitors; further: nearly all actives have a fitted effect of over 55% in size
#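 Cells were dispensed at 400 per well, compounds added by pin tool, plates incubated ≥48 hr at 37 °C, then CellTiter-Glo added for 30 min at room temperature before luminescence reading. Line: DT40 Tdp1-/- complemented with hTDP1; camptothecin omitted.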
# Numbers stand for hits; n = inactive; u = inconclusive; x = not tested or not shown. This is a sample that favours compounds with a hit; in the whole collection about 19% have one here. Unless noted, the call rests on the fitted dose curve; in most records, active means well fitted curve in the direction sought with a large enough effect; inconclusive means small, poorly fitted or top-dose-only effect, or another doubt; inactive means no such curve, though single readings can be large; an effect the other way counts as inactive or inconclusive.
SMILES,HT1080NT lethal,DT40 TDP1 CPT,HT1080 IDH1KD tx,IL-1B inflam inh,DT40 TDP1 no CPT
COc1ccc(CCc2nnc(CCC(=O)NCCc3ncccc3C)o2)cc1,n,n,n,n,n
O=C(Nc1cccc([N+](=O)[O-])c1)Nc1ccc2c(c1)CCC2,n,21µM,u,u,u
COc1ccc(NS(=O)(=O)c2cccc(C(=O)NCC3(N(C)C)CCCCC3)c2)cc1,n,n,n,n,u
COc1ccc(OC)c2sc(N3CCN(C(=O)c4ccc([N+](=O)[O-])s4)CC3)nc12,n,u,n,n,u
CCCc1c(C)nc2ccc(OC)cc2c1SCCC(=O)O,n,u,n,n,8.2µM
CN(CCc1ccccc1)C(=O)c1cccc(NC(=O)Cc2cccc(NC(=O)C3CCCN(C(=O)C4CCCC4)C3)c2)c1 (configuration not stated),n,u,n,n,u
CN([C@@H](C(=O)OC(C)(C)C)c1ccccc1)S(=O)(=O)c1cccc(S(=O)(=O)N(C)[C@@H](C(=O)OC(C)(C)C)c2ccccc2)c1,n,13µM,n,n,u
Cc1ccc(C)c(OCCn2cc(C(=O)c3ccco3)c3ccccc32)c1,x,21µM,x,x,13µM
COc1ccc(NC(=O)c2cc(-c3ccccc3OC)on2)cc1,4.5µM,2.8µM,6.3µM,n,2.8µM
Cc1cc(C(=O)CSc2n[nH]c(N)n2)c(C)n1-c1ccccc1,n,u,u,n,n
COc1ccc(C(CNC(=O)c2ccc(NS(=O)(=O)c3ccc(F)c(C)c3)cc2)N2CCCC2)cc1 (configuration not stated),n,n,n,n,u
COc1cc(C2CC(=O)c3c([nH]c(C(=O)OC4CCCC4)c3C)C2)cc(OC)c1OC (configuration not stated),x,1.6µM,x,x,1.8µM
Cn1c(=O)c2cc(NC(=O)NCCc3cccs3)ccc2n1C/C=C/c1ccccc1,n,u,n,n,u
Cc1ccc(N(CC(=O)NCCSCc2ccco2)S(=O)(=O)c2ccc(F)cc2)cc1,n,26µM,n,n,23µM
NC(Cc1ccc(C(F)(F)F)cc1)c1csc(Nc2ccc(C(=O)c3ccccc3)cc2)n1 (configuration not stated),u,u,u,-70,u
COc1ccc(CC(=O)NC2CC(=O)N(c3cccc(F)c3)C2)cc1 (configuration not stated),x,n,x,x,n
COc1ccc(C2(C(=O)Nc3ccc(OC)cc3OC)CCCC2)cc1,n,13µM,n,n,23µM
Cc1ccc(S(=O)(=O)N(C)C)cc1NC(=O)C(C)OC(=O)c1cc[n+]([O-])cc1 (configuration not stated),n,n,n,n,n
O=C(c1cc(-c2ccc(Br)cc2)nc2ccccc12)N1CCN(c2ccccc2O)CC1,u,u,u,-61.7,u
COC(=O)[C@H](C)NC(=O)NCc1ccccc1,n,n,n,n,n
c1ccc(COn2nnc3ccccc32)c(COn2nnc3ccccc32)c1,n,18µM,n,u,10µM
Cc1cc(/C=C2\NC(=O)NC2=O)c(C)n1-c1ccc(N2CCOCC2)cc1,n,u,n,n,20.6µM
O=C(NNc1nc(-c2ccc(F)cc2)cs1)c1ccccc1,u,2.6µM,u,n,4.1µM
COc1cccc(CC(=O)Nc2ccc3c(c2)OC2(CCCC2)O3)c1,n,18.4µM,n,n,u
O=C(NCCc1c[nH]c2ccccc12)Nc1ccccc1C(F)(F)F,x,23.1µM,x,x,u
SMILES,HT1080NT lethal,DT40 TDP1 CPT,HT1080 IDH1KD tx,IL-1B inflam inh,DT40 TDP1 no CPT
COc1ccc(N2CCN(C3C(=O)Nc4ccccc4-n4nnnc43)CC2)cc1 (configuration not stated),n,n,n,n,n
CCC1(C2CCN(C(=O)c3coc4c3C(=O)CCC4)CC2)NC(=O)N(CCc2scnc2C)C1=O (configuration not stated),x,n,x,x,n
COCCC1CCCCN1Cc1cn(-c2ccccc2)nc1-c1ccc2c(c1)OCO2 (configuration not stated),n,n,n,n,u
CC(CNC(=O)Cn1ncc2c3ccccc3n(Cc3cccc(Cl)c3)c2c1=O)c1ccccc1 (configuration not stated),x,18µM,x,x,u
CCCC(=O)N1CCN(c2nc3ccc(Cl)cc3s2)CC1,n,u,n,n,u
COc1ccc(NC(=S)N2CCN(S(=O)(=O)c3ccc(F)cc3)CC2)cc1,n,n,n,n,n
CC(C)c1csc(CN2CCCC(CNC(=O)c3cccc4ccccc34)C2)n1 (configuration not stated),n,16.4µM,n,n,u
